Test results published in PubChem BioAssay (Tox21).
Records with an inconclusive call do not appear. Entries that show only a call come without a potency. Active and inactive are the calls of the source. Unless noted, calls come from the whole dose curve; as a rule, active = well fitted curve in the direction sought with a large enough effect in the repeat runs; inconclusive = weak or mixed curves; inactive = no such curve, though single readings can be large; an effect the other way counts as inactive or inconclusive.

Legend:
[1] = qHTS assay to identify small molecule agonists of the sonic hedgehog signaling (Shh) pathway (AID 1259368; calls by dose curve;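 note: NIH/3T3-derived 3T3Gli1-Luc cells carrying a stable Gli1-driven firefly luciferase reporter; series mostly up to about 92 µM; nearly all actives have a fitted effect of over 15% in size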)
Summary of the method: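 Stable NIH/3T3 Gli1-Luc reporter clone; 24 hr cpd exposure after a 4 hr settling period; luminescence endpoint.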

[2] = qHTS assay to identify small molecule antagonists of the sonic hedgehog signaling (Shh) pathway (AID 1259369; calls by dose curve; note: nearly all actives have a fitted effect of over 45% in size; note: potency is the fitted concentration of half-maximal effect)
Summary of the method: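 Gli1 transcriptional reporter (firefly Luc) in NIH/3T3 background, conditioned-medium activated. 24hr exposure, luminescence endpoint.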

[3] = qHTS assay to identify small molecule agonists of the androgen receptor (AR) signaling pathway in the presence of an antagonist - cell viability counter screen (AID 1259379);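 note: MDA-kb2 human breast cancer cells carrying an MMTV luciferase reporter; series mostly up to about 92 µM; nearly all actives have a fitted effect of over 25% in size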
Summary of the method: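 Counter screen for cell viability run in parallel with the AR agonist-mode luciferase assay. MDA-kb2 cells were co-treated with nilutamide (3.0uM final) and compounds, then incubated 16 hr at 37C, and CellTiter-Fluor fluorescence was measured.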

[4] = qHTS assay to identify small molecule agonists of the estrogen receptor beta (ER-beta) signaling pathway - cell viability counter screen (AID 1259380); note: nearly all actives have a fitted effect of over 30% in size; note: potency is the fitted concentration of half-maximal effect
Summary of the method: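 In this qHTS counter screen, HEK293T cells carrying an ER-beta/UAS beta-lactamase reporter, grown in 2% charcoal-stripped FBS, received compound for 16 hr; ATP-based CellTiter-Glo luminescence was then read after 30 min at room temperature.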

[5] = qHTS assay to identify small molecule antagonists of the estrogen receptor beta (ER-beta) signaling pathway - cell viability counter screen (AID 1259382); note: nearly all actives have a fitted effect of over 55% in size; note: potency is the fitted concentration of half-maximal effect
Summary of the method: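 HEK293T ER-beta-UAS-bla, 2% charcoal-stripped FBS; compounds + 1nM E2 16 hr 37C; CellTiter-Glo luminescence, 30 min RT.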

[6] = target: Estrogen receptor (Homo sapiens) (UniProt P03372); test: qHTS assay to identify small molecule agonists of the estrogen receptor alpha (ER-alpha) signaling pathway in the presence of an antagonist (AID 1259383; calls by dose curve; note: top concentration of the series differs between compounds; nearly all actives have a fitted effect of over 15% in size)
Summary of the method: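 ER-alpha agonism measured under antagonist challenge: 10.0nM ICI-182,780 (final) plus compound, 15 concentrations, 22hr, VM7Luc4E2 ERE-luciferase cells. Read by luminescence.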

[7] = qHTS assay to identify small molecule agonists or antagonists of the thyroid stimulating hormone receptor (TSHR) signaling pathway - wild type cell line counter screen (AID 1259384; calls by dose curve)
Summary of the method: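 Wild-type HEK293 cells were plated 18 h at 37 C/5% CO2, pin-dosed with compound plus Ro20-1724 medium, held 30 min at room temperature, then given cAMP-d2 and anti-cAMP-cryptate; fluorescence was read after 1 h. Fifteen concentrations, triplicate.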

[8] = target: Thyrotropin receptor (Homo sapiens) (UniProt P16473); test: qHTS assay to identify small molecule antagonists of the thyroid stimulating hormone receptor (TSHR) signaling pathway (AID 1259385; calls by dose curve; note: nearly all actives have a fitted effect of over 20% in size; note: potency is the fitted concentration of half-maximal effect)
Summary of the method: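 TSHR-HEK293 cells were plated and held 18 h at 37C/5% CO2, then given compound plus Ro20-1724 and stimulated with TSH at 1.5 ng/mL final. After 30 min at room temperature, cAMP was detected with cAMP-d2/anti-cAMP-cryptate (1 h) by fluorescence.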

[9] = target: Progesterone receptor (Homo sapiens) (UniProt P06401); test: qHTS assay to identify small molecule agonists of the progesterone receptor (PR) signaling pathway (AID 1346784; calls by dose curve; note: nearly all actives have a fitted effect of over 30% in size)
Summary of the method: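 Cells (PR-UAS-bla HEK 293T, GripTite) were plated in assay medium containing 2% charcoal-stripped FBS and incubated 6 hr. Test compounds in DMSO were added for 16 hr at 37C. FRET substrate was then loaded for 2 hr at room temperature before fluorescence reading.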

[10] = target: Progesterone receptor (Homo sapiens) (UniProt P06401); test: qHTS assay to identify small molecule antagonists of the progesterone receptor (PR) signaling pathway (AID 1346795; active = well fitted inhibition curve with a large enough effect in the signal ratio in the repeat runs, not every such curve was filed as active; the % refers to the signal ratio; note: potency is the fitted concentration of half-maximal effect)
Summary of the method: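 Antagonist mode: compounds tested against 1 nM (final) promegestone stimulation in HEK293T cells expressing PR-UAS-bla reporter, 16 hr at 37C, 5% CO2; beta-lactamase activity detected via B/G FRET substrate after 2 hr at room temperature.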

[11] = qHTS assay to identify small molecule antagonists of the progesterone receptor (PR) signaling pathway - cell viability counter screen (AID 1346798); note: nearly all actives have a fitted effect of over 50% in size; note: potency is the fitted concentration of half-maximal effect
Summary of the method: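 Counter screen for cytotoxicity: viability of PR-UAS-bla HEK293T cells was measured with CellTiter-Glo luminescence following 16 hr compound exposure in the presence of R5020.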

[12] = qHTS assay to identify small molecule agonists of the progesterone receptor (PR) signaling pathway - cell viability counter screen (AID 1346799; calls by dose curve; note: nearly all actives have a fitted effect of over 45% in size; note: potency is the fitted concentration of half-maximal effect)
Summary of the method: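 Cells (PR-UAS-bla HEK293T) are plated at 3,000/well in 2% charcoal-stripped FBS medium, rested 6 hr, dosed and incubated 16 hr at 37C. CellTiter-Glo is then added and luminescence measured after 30 min at room temperature.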

[13] = qHTS assay to identify small molecule antagonists of the TGF-beta/Smad signaling pathway - cell viability counter screen (AID 1346824); note: nearly all actives have a fitted effect of over 50% in size
Summary of the method: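 SBE-bla HEK 293T cells were plated overnight at 37 C, then given compounds in DMSO plus TGF-beta1 (added as 0.25 ng/mL solution) for 5 hr. After the bla read, CellTiter-Glo was added to the same wells and luminescence read after 30 min at room temperature.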

[14] = qHTS assay to identify small molecule agonists of the TGF-beta/Smad signaling pathway (AID 1346859; active = well fitted activation curve with a large enough effect in the signal ratio in the repeat runs, not every such curve was filed as active; the % refers to the signal ratio; note: series mostly up to about 77 µM)
Summary of the method: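 Reporter line: HEK 293T with stably integrated SBE-controlled beta-lactamase. Compound exposure lasts 5 hr at 37 C and 5% CO2; substrate loading follows for 2 hr at room temperature, with emission read at 460 and 530 nm.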

[15] = target: Estrogen receptor beta (Homo sapiens) (UniProt Q92731); test: qHTS assay to identify small molecule antagonists of the estrogen receptor beta (ER-beta) signaling pathway (AID 1259378; active = well fitted inhibition curve with a large enough effect in the signal ratio in the repeat runs, not every such curve was filed as active; the % refers to the signal ratio)
Summary of the method: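 ER-beta-UAS-bla HEK293T (GripTite) cells in 2% charcoal-stripped FBS medium were preincubated 6 hr at 37C, dosed with compound, then stimulated with 1 nM E2 (final) for 16 hr; beta-lactamase reporter read by B/G FRET fluorescence after 2 hr substrate loading.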

[16] = qHTS assay to identify small molecule agonists of the estrogen receptor alpha (ER-alpha) signaling pathway in the presence of an antagonist - cell viability counter screen (AID 1259386);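 note: series mostly up to about 92 µM; cells exposed to compounds for 22 h at 37 °C before the viability read; nearly all actives have a fitted effect of over 30% in size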
Summary of the method: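 Steps: 5-day stripped-FBS culture; seed and incubate 24hr; add ICI-182,780 (10.0nM final); pin 15-point compound titration; incubate 22hr at 37C; add CellTiter-Fluor at 21hr; read fluorescence.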

[17] = qHTS assay to identify small molecule agonists of the TGF-beta/Smad signaling pathway - cell viability counter screen (AID 1346829); note: top concentration of the series differs between compounds; nearly all actives have a fitted effect of over 45% in size
Summary of the method: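 Tox21 qHTS format: SBE-bla HEK 293T cells treated with DMSO-dissolved compounds for 5 hr; CellTiter-Glo luminescence after 30 min at room temperature.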

[18] = target: Androgen receptor (Homo sapiens) (UniProt P10275); test: qHTS assay to identify small molecule agonists of the androgen receptor (AR) signaling pathway in the presence of an antagonist (AID 1259381; calls by dose curve; note: nearly all actives have a fitted effect of over 15% in size)
Summary of the method: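 AR antagonist background: nilutamide 3.0uM final. Cell line: MDA-kb2, MMTV-driven luciferase, responsive to both AR and GR. Exposure 16hr, 37C, no CO2; ONE-Glo luminescence.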

[19] = target: Thyrotropin-releasing hormone receptor (Homo sapiens) (UniProt P34981); test: qHTS assay to identify small molecule antagonists of the thyrotropin-releasing hormone receptor (TRHR) signaling pathway (AID 1346877; active = well fitted inhibition curve with a large enough effect in the repeat runs, not every such curve was filed as active; note: series mostly up to about 51 µM)
Summary of the method: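 Human TRHR in HEK293 cells; inhibition of the intracellular calcium rise triggered by 1 nM TRH was followed by fluorescence over 3 min. Compounds were run at 15 concentrations, three replicates each.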

Sequence of Estrogen receptor (Homo sapiens) (P03372 whole entry, looked up): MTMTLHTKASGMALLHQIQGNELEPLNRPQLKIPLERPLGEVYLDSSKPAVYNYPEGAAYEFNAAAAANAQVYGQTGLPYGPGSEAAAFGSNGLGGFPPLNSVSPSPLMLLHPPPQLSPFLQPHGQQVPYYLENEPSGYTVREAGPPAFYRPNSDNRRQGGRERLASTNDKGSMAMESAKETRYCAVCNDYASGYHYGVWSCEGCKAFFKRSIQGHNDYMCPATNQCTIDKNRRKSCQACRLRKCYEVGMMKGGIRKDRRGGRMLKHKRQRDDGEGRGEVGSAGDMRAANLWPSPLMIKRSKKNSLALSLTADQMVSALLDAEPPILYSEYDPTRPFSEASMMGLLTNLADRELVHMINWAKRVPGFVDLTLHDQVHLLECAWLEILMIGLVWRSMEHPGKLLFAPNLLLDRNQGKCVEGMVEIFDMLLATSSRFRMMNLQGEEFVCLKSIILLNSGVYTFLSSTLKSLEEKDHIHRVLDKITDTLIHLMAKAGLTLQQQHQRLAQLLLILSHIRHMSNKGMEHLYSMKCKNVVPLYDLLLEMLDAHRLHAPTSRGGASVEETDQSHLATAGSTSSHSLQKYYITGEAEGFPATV
Sequence of Androgen receptor (Homo sapiens) (P10275 whole entry, looked up): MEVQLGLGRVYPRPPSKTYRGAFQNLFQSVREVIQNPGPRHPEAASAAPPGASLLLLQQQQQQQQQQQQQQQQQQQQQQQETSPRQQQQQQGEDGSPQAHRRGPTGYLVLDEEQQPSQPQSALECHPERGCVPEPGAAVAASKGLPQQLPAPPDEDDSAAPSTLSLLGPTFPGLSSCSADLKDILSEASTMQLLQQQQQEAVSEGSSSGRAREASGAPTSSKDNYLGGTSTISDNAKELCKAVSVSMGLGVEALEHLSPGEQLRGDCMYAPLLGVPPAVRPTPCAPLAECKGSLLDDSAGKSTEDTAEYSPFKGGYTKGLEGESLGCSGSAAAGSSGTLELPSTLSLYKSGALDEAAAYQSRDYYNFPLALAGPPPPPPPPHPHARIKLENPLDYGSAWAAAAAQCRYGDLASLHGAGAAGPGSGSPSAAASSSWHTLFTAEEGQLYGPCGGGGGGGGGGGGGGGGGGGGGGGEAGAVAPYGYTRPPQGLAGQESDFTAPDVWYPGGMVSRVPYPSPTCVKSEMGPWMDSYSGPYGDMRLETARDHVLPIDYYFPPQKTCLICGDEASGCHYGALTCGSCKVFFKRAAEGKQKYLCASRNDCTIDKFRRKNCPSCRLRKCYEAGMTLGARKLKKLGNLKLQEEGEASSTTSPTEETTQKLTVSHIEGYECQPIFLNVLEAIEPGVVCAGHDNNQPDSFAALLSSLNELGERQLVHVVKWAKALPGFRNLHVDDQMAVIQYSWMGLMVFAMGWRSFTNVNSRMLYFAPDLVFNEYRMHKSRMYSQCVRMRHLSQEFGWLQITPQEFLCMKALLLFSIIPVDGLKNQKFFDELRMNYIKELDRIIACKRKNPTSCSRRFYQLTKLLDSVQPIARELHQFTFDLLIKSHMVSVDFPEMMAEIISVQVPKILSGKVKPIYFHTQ
Sequence of Thyrotropin receptor (Homo sapiens) (P16473 whole entry, looked up): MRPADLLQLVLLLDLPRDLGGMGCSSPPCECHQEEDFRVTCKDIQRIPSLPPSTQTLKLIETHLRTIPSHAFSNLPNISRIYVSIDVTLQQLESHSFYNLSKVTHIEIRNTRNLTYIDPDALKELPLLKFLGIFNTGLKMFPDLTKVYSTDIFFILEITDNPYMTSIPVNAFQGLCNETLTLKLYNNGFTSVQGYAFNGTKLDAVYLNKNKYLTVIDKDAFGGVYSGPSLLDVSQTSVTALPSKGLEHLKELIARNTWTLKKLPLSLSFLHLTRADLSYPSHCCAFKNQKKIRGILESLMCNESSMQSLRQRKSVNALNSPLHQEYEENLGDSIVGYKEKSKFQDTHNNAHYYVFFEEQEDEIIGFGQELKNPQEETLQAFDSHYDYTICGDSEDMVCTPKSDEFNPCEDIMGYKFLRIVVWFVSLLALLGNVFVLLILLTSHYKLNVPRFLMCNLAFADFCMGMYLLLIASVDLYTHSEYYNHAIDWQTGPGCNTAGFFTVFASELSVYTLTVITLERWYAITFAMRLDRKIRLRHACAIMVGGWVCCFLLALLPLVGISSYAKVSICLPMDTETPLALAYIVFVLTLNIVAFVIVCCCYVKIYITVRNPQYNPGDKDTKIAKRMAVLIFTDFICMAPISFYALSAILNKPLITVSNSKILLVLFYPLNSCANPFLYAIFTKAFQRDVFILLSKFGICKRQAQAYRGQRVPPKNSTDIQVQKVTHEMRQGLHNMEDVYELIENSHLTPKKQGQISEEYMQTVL
Sequence of Progesterone receptor (Homo sapiens) (P06401 whole entry, looked up): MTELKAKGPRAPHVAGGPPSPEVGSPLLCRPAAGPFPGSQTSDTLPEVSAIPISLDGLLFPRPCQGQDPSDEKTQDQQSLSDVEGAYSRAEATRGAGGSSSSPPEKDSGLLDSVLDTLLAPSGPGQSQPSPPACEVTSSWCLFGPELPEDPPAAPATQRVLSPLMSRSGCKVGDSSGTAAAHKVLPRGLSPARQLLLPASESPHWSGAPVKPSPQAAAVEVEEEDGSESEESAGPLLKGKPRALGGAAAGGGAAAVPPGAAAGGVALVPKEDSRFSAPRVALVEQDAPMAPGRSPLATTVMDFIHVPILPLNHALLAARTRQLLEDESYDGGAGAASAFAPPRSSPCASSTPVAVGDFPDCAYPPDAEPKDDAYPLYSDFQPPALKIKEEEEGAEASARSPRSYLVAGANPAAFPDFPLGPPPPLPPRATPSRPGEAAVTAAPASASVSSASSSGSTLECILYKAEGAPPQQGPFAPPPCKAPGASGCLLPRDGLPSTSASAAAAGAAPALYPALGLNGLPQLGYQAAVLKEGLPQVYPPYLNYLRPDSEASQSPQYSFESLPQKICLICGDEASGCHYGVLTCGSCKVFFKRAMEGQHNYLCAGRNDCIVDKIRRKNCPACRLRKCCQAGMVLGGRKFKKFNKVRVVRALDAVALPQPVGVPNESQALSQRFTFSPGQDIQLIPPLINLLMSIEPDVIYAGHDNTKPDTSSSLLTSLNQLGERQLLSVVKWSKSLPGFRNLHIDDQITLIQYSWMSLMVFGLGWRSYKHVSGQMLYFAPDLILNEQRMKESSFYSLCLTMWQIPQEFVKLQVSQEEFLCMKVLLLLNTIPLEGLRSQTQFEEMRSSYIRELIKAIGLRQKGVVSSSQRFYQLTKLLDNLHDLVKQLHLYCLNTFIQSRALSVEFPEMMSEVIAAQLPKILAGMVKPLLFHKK
Sequence of Thyrotropin-releasing hormone receptor (Homo sapiens) (P34981 whole entry, looked up): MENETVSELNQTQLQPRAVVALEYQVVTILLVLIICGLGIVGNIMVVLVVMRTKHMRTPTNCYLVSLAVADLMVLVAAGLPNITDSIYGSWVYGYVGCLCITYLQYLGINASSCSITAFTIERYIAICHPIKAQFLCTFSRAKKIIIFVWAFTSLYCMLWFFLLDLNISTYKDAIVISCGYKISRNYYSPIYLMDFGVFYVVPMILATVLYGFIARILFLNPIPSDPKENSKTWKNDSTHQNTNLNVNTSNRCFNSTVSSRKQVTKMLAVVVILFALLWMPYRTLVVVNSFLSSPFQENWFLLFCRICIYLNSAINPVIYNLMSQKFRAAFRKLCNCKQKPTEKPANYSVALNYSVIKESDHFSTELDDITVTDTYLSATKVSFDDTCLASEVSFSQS
Sequence of Estrogen receptor beta (Homo sapiens) (Q92731 whole entry, looked up): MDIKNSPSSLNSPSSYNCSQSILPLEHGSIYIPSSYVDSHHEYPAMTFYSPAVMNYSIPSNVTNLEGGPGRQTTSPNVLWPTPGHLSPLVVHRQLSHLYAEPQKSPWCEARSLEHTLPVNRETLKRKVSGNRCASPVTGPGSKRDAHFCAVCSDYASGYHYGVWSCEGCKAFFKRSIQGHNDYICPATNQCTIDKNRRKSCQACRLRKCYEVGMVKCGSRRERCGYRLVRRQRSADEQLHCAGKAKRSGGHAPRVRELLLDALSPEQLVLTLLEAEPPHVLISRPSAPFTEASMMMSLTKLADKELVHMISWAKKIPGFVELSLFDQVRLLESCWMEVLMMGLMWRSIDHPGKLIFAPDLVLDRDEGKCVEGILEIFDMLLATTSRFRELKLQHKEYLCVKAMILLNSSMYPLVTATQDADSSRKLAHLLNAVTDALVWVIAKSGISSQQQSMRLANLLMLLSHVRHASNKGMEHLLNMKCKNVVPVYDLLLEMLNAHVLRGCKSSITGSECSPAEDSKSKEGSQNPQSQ

With `CC(N)CN` (configuration not stated) the Potency [1] was “inactive”, the Potency [2] was “inactive” and the Potency [3] was “inactive”. For the same compound, the Potency [4] was “inactive”, the Potency [5] was “inactive” and the Potency [6] was “inactive”. For the same compound, the outcome [7] was “inactive”, the Potency [8] was “inactive” and the Potency [9] was “inactive”. The Potency [10] was “inactive”, the Potency [11] was “inactive” and the Potency [12] was “inactive”. For the same compound, the outcome [13] was “inactive” and the outcome [14] was “inactive”.

In the case of `C=C(C)C(=O)OCCOC(=O)CC(C)=O`, the Potency [1] is reported as “inactive”, the Potency [2] is reported as “inactive” and the Potency [15] is reported as “inactive”. The Potency [3] was “inactive”, the Potency [4] was “inactive” and the Potency [5] was “inactive”. The outcome [7] was “inactive”, the Potency [8] was “inactive” and the Potency [16] was “inactive”. The Potency [11] was “inactive”, the Potency [12] was “inactive” and the outcome [13] was “inactive”. The outcome [17] was “inactive” and the outcome [14] was “inactive”.

With `CCCc1c(OCCCOc2ccc(OCC(=O)O)cc2)ccc(C(C)=O)c1O` the Potency [1] was “inactive”, the Potency [2] was “inactive” and the Potency [3] was “inactive”. The Potency [4] was 17.2 µM (active), the Potency [18] was “inactive” and the Potency [6] was “inactive”. The Potency [8] was “inactive”, the Potency [16] was “inactive” and the Potency [12] was “inactive”. The outcome [13] was “inactive” and the outcome [17] was “inactive”.

In the case of `Fc1c(F)c(F)c(Br)c(F)c1F`, the Potency [1] is reported as “inactive”, the Potency [2] is reported as “inactive” and the Potency [3] is reported as “inactive”. The Potency [4] was “inactive”, the Potency [5] was “inactive” and the outcome [7] was “inactive”. The Potency [8] was “inactive”, the Potency [16] was “inactive” and the Potency [9] was “inactive”. For the same compound, the Potency [10] was “inactive”, the Potency [12] was “inactive” and the outcome [13] was “inactive”. The outcome [17] was “inactive” and the outcome [14] was “inactive”.

In the case of `CNC(=O)N(c1ccccc1)c1ccccc1`, the Potency [1] is reported as “inactive”, the Potency [2] is reported as 6.89 µM (active) and the Potency [3] is reported as “inactive”. The Potency [4] was “inactive”, the Potency [18] was “inactive” and the Potency [5] was “inactive”. The Potency [6] was “inactive”, the outcome [7] was “inactive” and the Potency [16] was “inactive”. The Potency [9] was “inactive”, the Potency [10] was “inactive” and the Potency [11] was “inactive”. For the same compound, the Potency [12] was “inactive”, the outcome [13] was “inactive” and the outcome [17] was “inactive”. The outcome [14] was “inactive” and the outcome [19] was “inactive”.

With `CC(C)CCCC(=O)O` the Potency [1] was “inactive”, the Potency [2] was “inactive” and the Potency [3] was “inactive”. For the same compound, the Potency [4] was “inactive”, the Potency [18] was “inactive” and the Potency [5] was “inactive”. The Potency [6] was “inactive”, the Potency [16] was “inactive” and the Potency [9] was “inactive”. For the same compound, the Potency [10] was “inactive”, the Potency [11] was “inactive” and the Potency [12] was “inactive”. The outcome [13] was “inactive”, the outcome [17] was “inactive” and the outcome [14] was “inactive”.

With `CN1CCN(CCCN2c3ccccc3Sc3ccc(S(=O)(=O)N(C)C)cc32)CC1` the Potency [1] was “inactive”, the Potency [2] was 13.3 µM (active) and the Potency [3] was “inactive”. The Potency [4] was 23.7 µM (active), the Potency [5] was 23.7 µM (active) and the outcome [7] was “inactive”. The Potency [8] was 29.8 µM (active), the Potency [9] was “inactive” and the Potency [11] was 13.3 µM (active). The Potency [12] was 6.68 µM (active), the outcome [13] was “inactive” and the outcome [17] was “inactive”. For the same compound, the outcome [14] was “inactive” and the outcome [19] was “inactive”.

In the case of `COc1cc2c(cc1OC)-c1cc(=Nc3c(C)cc(C)cc3C)n(C)c(=O)n1CC2`, the Potency [1] is reported as “inactive”, the Potency [2] is reported as 0.596 µM (active) and the Potency [3] is reported as “inactive”. For the same compound, the Potency [4] was “inactive”, the Potency [18] was “inactive” and the Potency [5] was “inactive”. For the same compound, the Potency [6] was “inactive”, the outcome [7] was “inactive” and the Potency [8] was “inactive”. For the same compound, the Potency [16] was “inactive”, the Potency [9] was “inactive” and the Potency [10] was 26.6 µM (active). The outcome [13] was “inactive”, the outcome [17] was “inactive” and the outcome [14] was “inactive”.

For `CCC1(C)CC(=O)NC1=O` (configuration not stated), the Potency [1] was “inactive”, the Potency [2] was “inactive” and the Potency [3] was “inactive”. For the same compound, the Potency [4] was “inactive”, the Potency [5] was “inactive” and the Potency [6] was “inactive”. For the same compound, the Potency [9] was “inactive”, the Potency [10] was “inactive” and the Potency [11] was “inactive”. The Potency [12] was “inactive”, the outcome [13] was “inactive” and the outcome [17] was “inactive”. For the same compound, the outcome [14] was “inactive”.
